One assay has as its system CRL-7250. As to the kind of experiment: qHTS assay to identify novel small-molecules to repurpose for Merkel cell carcinoma treatment (AID 1296009). Also: nearly all actives have a fitted effect of over 60% in size. Particulars: MCC and control cell lines, CellTiter-Glo viability, 72 h; series mostly up to 92 µM. Summed up:
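Cells were treated for 72 hr at 37 degree celsius with compounds in 8- or 11-point dose response. Viability was read by CellTiter-Glo luminescence, normalized to no-cell (cytotoxicity) and DMSO controls.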

Assay [1] is described as follows: qHTS for Inhibitors of the Functional Ribonucleoprotein Complex (vRNP) of Lassa (LASV) Arenavirus: LASV Primary Screen - GLuc reporter signal (AID 1347082; calls by dose curve; tested in HEK293 reporter line; also: % is scaled to controls: 0 for no effect and ±100 for the full control effect; nearly all actives have a fitted effect of over 60% in size).
A short description of assay [2]: qHTS for Inhibitors of the Functional Ribonucleoprotein Complex (vRNP) of Lassa (LASV) Arenavirus: Viability assay - alamar blue signal for LASV Primary Screen (AID 1347083; calls by dose curve; tested in HEK293 reporter line; also: nearly all actives have a fitted effect of over 80% in size; also: potency is read from the fitted curve at half-maximal effect). Background: Quantitative high-throughput screening tests each substance at several concentrations.
A short description of assay [3]: qHTS for Inhibitors of the Functional Ribonucleoprotein Complex (vRNP) of Lymphocytic Choriomeningitis Arenaviruses (LCMV): Viability assay - alamar blue signal for LCMV Primary Screen (AID 1347085; calls by dose curve; tested in HEK293 reporter line; also: % is scaled to controls: 0 for no effect and ±100 for the full control effect; nearly all actives have a fitted effect of over 80% in size).
For assay [4], the target named is Nucleoprotein (Lymphocytic choriomeningitis virus (strain Armstrong)) (UniProt P09992). Briefly: qHTS for Inhibitors of the Functional Ribonucleoprotein Complex (vRNP) of Lymphocytic Choriomeningitis Arenaviruses (LCMV): LCMV Primary Screen - GLuc reporter signal (AID 1347086; calls by dose curve; also: % is scaled to controls: 0 for no effect and ±100 for the full control effect; nearly all actives have a fitted effect of over 70% in size).
Nucleoprotein (Lymphocytic choriomeningitis virus (strain Armstrong)), sequence (P09992 whole entry, looked up): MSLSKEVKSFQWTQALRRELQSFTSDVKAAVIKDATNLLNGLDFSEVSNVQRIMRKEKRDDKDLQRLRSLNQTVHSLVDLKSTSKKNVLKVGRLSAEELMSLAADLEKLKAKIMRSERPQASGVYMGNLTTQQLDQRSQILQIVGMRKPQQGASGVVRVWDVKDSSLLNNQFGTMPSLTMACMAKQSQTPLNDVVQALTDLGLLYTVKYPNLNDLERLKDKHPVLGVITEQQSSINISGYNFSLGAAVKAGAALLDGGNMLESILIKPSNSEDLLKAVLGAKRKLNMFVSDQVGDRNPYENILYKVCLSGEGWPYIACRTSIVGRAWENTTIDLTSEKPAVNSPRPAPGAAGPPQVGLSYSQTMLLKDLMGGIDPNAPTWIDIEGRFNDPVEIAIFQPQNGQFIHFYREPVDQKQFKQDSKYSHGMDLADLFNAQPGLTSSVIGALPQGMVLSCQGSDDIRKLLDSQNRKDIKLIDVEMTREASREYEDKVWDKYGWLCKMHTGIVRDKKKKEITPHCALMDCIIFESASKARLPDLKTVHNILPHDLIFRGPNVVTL
Assay [5] can be described thus: Cytotoxicity counterscreen for inhibitors of SARS-CoV-2 cell entry (AID 1645845; calls by dose curve; also: % is scaled to controls: 0 for no effect and ±100 for the full control effect; nearly all actives have a fitted effect of over 50% in size). Summed up:
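HEK293-ACE2 cells (Expi293F stably expressing human ACE2) seeded overnight, then compound for 1 h plus 48 h at 37C. Viability as ATP content by luminescence; normalized to wells with cells and media-only wells.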
A general note: Counterscreens check selectivity or assay interference.

Assay [6] is described as follows: Primary qHTS for Huh7 cytotoxicity: counterscreen for inhibitors of MERS-S pseudotyped particle cell entry (AID 1479147; calls by dose curve; also: % is scaled to controls: 0 for no effect and ±100 for the full control effect). Conditions: outcome: dose series up to 57.1 µM unless noted.
Assay [7] is described as follows: Primary qHTS for inhibitors of MERS-S pseudo-typed particle cell entry (AID 1479149; calls by dose curve; also: % is scaled to controls: 0 for no effect and ±100 for the full control effect; nearly all actives have a fitted effect of over 60% in size).
Assay [8] in a line: Primary qHTS to identify inhibitors of SARS-CoV-2 cell entry (AID 1645846; calls by dose curve; also: nearly all actives have a fitted effect of over 45% in size). Conditions: activity change, negative = inhibition: at 57.1 µM (top of the series) unless noted. Summed up:
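Data are normalized to wells receiving SARS-CoV-2-S pseudoparticles and those given bald particles. Entry signal was luciferase luminescence in stable hACE2 Expi293F cells, 48 hr post-infection, after 1 hr compound pretreatment.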

Structures are written as SMILES. Records with an inconclusive call do not appear. The source made the active and inactive calls. Unless noted, calls follow the shape of the dose curve; as a rule, active = well fitted inhibition curve with a large enough effect; inconclusive = small, poorly fitted or top-dose-only effect; inactive = flat fitted curve, though single readings scatter.

As to `Cn1c(=O)c2nc(/C=C/c3cccc(Cl)c3)n(C)c2n(C)c1=O`, the Potency result in the assay with CRL-7250 is “inactive”.

Consider `CN(C)c1nc(Cc2ccc(NC(=O)c3ccc(C(F)(F)F)cc3)cc2)nc(N(C)C)c1CC(=O)O`, for which the Potency entry (in assay [1]; in [2]; in assay [3]; in assay [4]; in the assay with CRL-7250) was “inactive” throughout.

Regarding `CCNC(=O)Nc1ccc2ncc(Nc3ccc(C)cc3)nc2n1`, the Potency result (in [1]; with CRL-7250) was “inactive” throughout. For the same molecule, in [2], the Potency was 2.17 µM (active).

Turning to `C[N+]1(C)[C@@H]2C[C@@H](OC(=O)C(O)(c3cccs3)c3cccs3)C[C@H]1[C@@H]1O[C@@H]12`, the Potency result (in [1]; in assay [2]; in assay [3]; in assay [4]; with CRL-7250) was “inactive” in each case.

As to `CON=C(C(=O)N[C@@H]1C(=O)N2C(C(=O)OCOC(=O)C(C)(C)C)=C(C=Cc3scnc3C)CS[C@H]12)c1csc(N)n1`, the Potency result (in [1]; in [2]; in [3]; in [4]; in the assay with CRL-7250) was “inactive” in each case.

In the case of `COc1cc(C2CC(=O)Nc3c2cc(Br)c2ccccc32)cc(OC)c1OC` (stereo not given), in the assay on CRL-7250, the Potency entry is “inactive”.

Consider `CN(C)c1ccccc1CN1CCCN(Cc2ccccc2N(C)C)C1c1ccncc1`, for which the Potency entry (in [1]; in assay [2]; in the assay on CRL-7250) was “inactive” in each case.

As for `CCOC(=O)N1CCN([N+]([O-])=NOc2cc(ON=[N+]([O-])N3CCN(C(=O)OCC)CC3)c([N+](=O)[O-])cc2[N+](=O)[O-])CC1`, the Potency result (in assay [1]; in assay [2]; in assay [3]; in [4]; in the assay with CRL-7250) was “inactive” throughout.

With `CN(C1CCc2c(c3ccccc3n2CC(=O)O)C1)S(=O)(=O)c1ccc(F)cc1` (stereo not given), the Potency result (in [1]; in assay [2]; in [3]; in [4]; in the assay on CRL-7250) was “inactive” throughout.

Turning to `NC1CCC(Nc2nc(Nc3ccc(C(=O)N4CCCCC4)cc3)c3ncn(-c4cccc(F)c4)c3n2)CC1` (stereo not given), the Potency result (in [1]; in assay [2]; in assay [3]; in [4]; with CRL-7250) was “inactive” each time.

Turning to `CC(C)(O)[C@H]1CC[C@@](C)([C@H]2[C@@H](O)C[C@@]3(C)[C@@H]4C[C@H](O[C@@H]5O[C@H](CO)[C@@H](O)[C@H](O)[C@@H]5O)[C@H]5C(C)(C)[C@@H](O[C@@H]6OC[C@@H](O)[C@H](O)[C@@H]6O)CC[C@@]56C[C@@]46CC[C@]23C)O1`, the Potency entry (in assay [1]; in assay [2]; in assay [3]; in assay [4]; in the assay on CRL-7250) was “inactive” throughout.

For the molecule `COc1cc(Br)c(S(=O)(=O)Nc2ccc(Cl)c(O[C@@H]3CCN(C)C3)c2)cc1OC`, in the assay on CRL-7250, the Potency entry was “inactive”.

With `CC(=O)C1=C(O)C=C2Oc3c(C(C)=O)c(O)c(C)c(O)c3C2(C)C1=O` (stereo not given), the Potency result (in assay [1]; in assay [2]; in assay [3]; in [4]; in the assay on CRL-7250) was “inactive” throughout.

In the case of `CC1C(=O)OC2C(O)C34C5CC(C(C)(C)C)C36C(OC(=O)C6O)OC4(C(=O)O5)C12O` (stereo not given), the Potency entry (in assay [1]; in assay [2]; in [3]; in assay [4]; in the assay on CRL-7250) was “inactive” throughout.

As for `NC(=O)NN=Cc1ccc([N+](=O)[O-])o1`, the Potency entry (in [1]; in assay [2]; in [3]; in assay [4]; with CRL-7250) was “inactive” throughout.

On to `O=C(NCc1ccccc1)[C@H](Cc1ccccc1)NC(=O)[C@@H]1O[C@@H]1C(=O)NCCc1ccc(O)cc1`, for which the Potency entry (in assay [1]; in [2]; in assay [3]; in the assay with CRL-7250) was “inactive” throughout.

Take `CC(=O)OC[C@]12[C@H](OC(C)=O)[C@H](OC(=O)c3ccccc3)[C@@H]3[C@@H](OC(C)=O)[C@]1(OC3(C)C)[C@H](C)C[C@H](OC(C)=O)[C@@H]2OC(=O)c1ccccc1`: the Potency result in the assay with CRL-7250 is “inactive”.

Turning to `COc1c(O)cc2c(c1O)[C@@H]1O[C@H](CO)[C@@H](O)[C@H](O)[C@H]1OC2=O`, the Potency result (in assay [1]; in assay [2]; in assay [3]; in [4]; in the assay with CRL-7250) was “inactive” throughout.

For the molecule `COc1ccc2cc(C(C)C(=O)Oc3ccc(C(N)=S)cc3)ccc2c1` (stereo not given), the Potency entry in the assay on CRL-7250 is “inactive”.

In the case of `OC[C@H]1O[C@@H](Oc2cc(O)cc(C=Cc3ccc(O)cc3)c2)[C@H](O)[C@@H](O)[C@H]1O`, the Potency entry (in assay [1]; in assay [2]; in [3]; in [4]; in the assay on CRL-7250) was “inactive” in each case.

As for `O=C(O)[C@H](CC(=O)N1C[C@@H]2CCCC[C@H]2C1)Cc1ccccc1`, the Potency entry (in [1]; in assay [2]; in [3]; in assay [4]; in the assay with CRL-7250) was “inactive” each time.

As for `CN[C@@H]1[C@@H](O)[C@@H](O[C@@H]2[C@@H](O)[C@H](O[C@H]3O[C@H](CN)[C@@H](O)[C@H](O)[C@@H]3O)[C@@H](N)C[C@@H]2NC(=O)[C@@H](O)CN)OC[C@]1(C)O`, the Potency result (in assay [1]; in assay [2]; in assay [3]; in assay [4]; in the assay with CRL-7250) was “inactive” in each case.

Consider `CC1(C)[C@H]2CC[C@]3(C)[C@@H](C(=O)C=C4[C@@H]5C[C@@](C)(C(=O)O)CC[C@]5(C)CC[C@]43C)[C@@]2(C)CC[C@@H]1O`, for which the Potency result (in assay [1]; in assay [2]; in assay [3]; in assay [4]; with CRL-7250) was “inactive” in each case.

Turning to `COc1cc(/C=C/C(=O)OC2CC3CCC2(C)C3(C)C)ccc1O` (stereo not given), the Potency result (in assay [1]; in [2]; in assay [3]; in [4]; in the assay with CRL-7250) was “inactive” in each case.

Consider `COC(=O)N[C@H](C(=O)N1CCC[C@@H]1c1ncc(-c2ccc(-c3ccc(-c4cnc([C@@H]5CCCN5C(=O)[C@@H](NC(=O)OC)C(C)C)[nH]4)cc3)cc2)[nH]1)C(C)C`, for which the Potency entry (in [1]; in assay [2]; in assay [3]; in the assay on CRL-7250) was “inactive” each time.

For the molecule `CN(C)CCC=C1c2ccccc2COc2ccc(CC(=O)O)cc21`, the Potency result (in [1]; in [2]; in assay [3]; in assay [4]; in the assay on CRL-7250) was “inactive” in each case.

For `C=C[C@@H]1CN2CCC1C[C@@H]2C(O)c1ccnc2ccc(OC)cc12` (stereo not given in full), the Potency entry (in assay [1]; in [2]; in [3]; in [4]; in the assay on CRL-7250) was “inactive” each time.

As to `c1ccc(CNc2nc(N3CCOc4ccccc43)nc3c2CCCC3)cc1`, the Potency result (in assay [1]; in assay [2]; in assay [3]; in assay [4]; in assay [5]; in the assay with CRL-7250) was “inactive” in each case.

Regarding `N#Cc1ccc(Oc2ccc3c(c2)COB3O)cc1`, the Potency entry in assay [1], in assay [2], in assay [3], in assay [4], in assay [7] and in assay [5] was “inactive” throughout. For the same molecule, the Potency entry (in assay [8]; in the assay on CRL-7250) was “inactive” throughout. The molecule was classed as inactive in [6]. Also, the activity change, negative = inhibition in [8] is -3.74%.

Values taken from PubChem BioAssay (NCATS).
